Structures are written as SMILES. The source made the active and inactive calls. How the source made its calls: active means hit-call score of the fitted dose curve at least 0.9, where 1 is the maximum; inactive means score below 0.9.

33 compounds from PubChem BioAssay (EPA / NIEHS) can be followed below.

Read-out in the experiment: Macrophage colony-stimulating factor (MCSF), CSF1 (gene 1435)
Briefly: BSK_CASM3C_MCSF: BioMAP Diversity Plus: CASM3C Assay for Macrophage colony-stimulating factor (MCSF) Biomarker Activity (AID 2283044).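 Further: M-CSF protein amount quantified by ELISA after 24 h exposure.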 The conditions noted are these: primary human coronary artery smooth muscle cells; actives raise or lower the signal.
`ClCC(Cl)CCl`: the result was inactive.

As to `CCOP(=S)(OCC)SCSP(=S)(OCC)OCC`, the result was inactive.

In the case of `CC(=O)C(Cl)C(=O)N(C)C` (stereo not drawn), the AC50 – broadly, the concentration at which the activity in the assay is half-maximal – is 16.3 µM (active).

Consider `COc1cc(-c2ccc(N)c(OC)c2)ccc1N`, for which the outcome was inactive.

Regarding `O=C1C2(Cl)C3(Cl)C4(Cl)C(Cl)(Cl)C5(Cl)C3(Cl)C1(Cl)C5(Cl)C24Cl` (stereo not drawn), the AC50 was 26.6 µM (active).

Consider `CCOC(=O)/C=C(C)/C=C/C[C@@H](C)CCCC(C)C`, for which the concentration at half-maximal activity (AC50) is 26.6 µM (active).

With `CCOP(=S)(OCC)Oc1ccc(S(C)=O)cc1` (stereo not drawn), the result was inactive.

For `ClC1(Cl)C2(Cl)C3(Cl)C4(Cl)C(Cl)(Cl)C5(Cl)C3(Cl)C1(Cl)C5(Cl)C24Cl` (stereo not drawn), the outcome was inactive.

Consider `CCC(=O)C(CC(C)N(C)C)(c1ccccc1)c1ccccc1` (stereo not drawn), for which the outcome was inactive.

`Cn1sc(Cl)cc1=O`: the result was inactive.

As to `Oc1cccc2cccnc12`, the result was inactive.

As for `CC(C)(C)c1cc(O)ccc1O`, the AC50 is 20 µM (active).

On to `CCNc1nc(NC(C)(C)C)nc(SC)n1`, for which the result was inactive.

Consider `CC(C)c1ccc(CO)cc1`, for which the outcome was inactive.

With `CC(C)(C)CC(C)(C)c1ccc(O)cc1`, the AC50 was 11.3 µM (active).

Take `CCN1CCC2(CC1)COc1cc3c(cc12)N(C(=O)c1ccc(-c2ccc(-c4nnc(C)o4)cc2C)cc1)CC3`: the half-maximal activity concentration (AC50) is 27.4 µM (active).

Regarding `O=Cc1cccc(Oc2ccccc2)c1`, the outcome was inactive.

Take `Cc1ccccc1N`: the result was inactive.

On to `O=C(O)C(Cl)(Cl)Cl`, for which the result was inactive.

Regarding `O=c1[nH]c(=O)[nH]c(=O)[nH]1`, the result was inactive.

As to `O=[N+]([O-])c1ccc2c3c(cccc13)CC2`, the outcome was inactive.

As for `C=CC(=O)OCCCCCC(C)C`, the result was inactive.

Consider `CCC(C)(C)c1ccc(O)c(C(C)(C)CC)c1`, for which the AC50 is 28.9 µM (active).

Regarding `CCOP(=S)(OCC)SCCS(=O)(=O)CC`, the result was inactive.

For `Nc1ncc([N+](=O)[O-])s1`, the outcome was inactive.

`O=C(O)C(F)(F)C(F)(F)C(F)(F)C(F)(F)C(F)(F)C(F)(F)C(F)(F)C(F)(F)C(F)(F)C(F)(F)F`: the outcome was inactive.

Turning to `O=C(O)C(F)(F)C(F)(F)C(F)(F)C(F)(F)C(F)(F)C(F)(F)F`, the result was inactive.

With `NC(=O)O`, the result was inactive.

As for `Oc1c(I)cc(I)cc1I`, the outcome was inactive.

With `NC(=S)Nc1ccccc1`, the result was inactive.

For `COP(=S)(OC)Oc1ccc(S(=O)(=O)N(C)C)cc1`, the outcome was inactive.

`COC[C@H](C)N(C(=O)CCl)c1c(C)csc1C`: the outcome was inactive.

With `Nc1ccc(-c2ccc(N)c(Cl)c2)cc1Cl`, the result was inactive.
